HSF1 inhib = HSF1 inhibitors in luciferase reporter cells, primary screen, cell-based, NIH3T3, luminescence; NIH3T3-HGL HSE-luciferase, MG132-induced, luminescence 8 h; active compounds read low; 300,000 compounds, 0.77% hits; activity change, negative = inhibition, % at 7.5 µM (by protocol);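 active = more than half of replicate wells show activity change below -50%, luminescence cut by over half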;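 note: luciferase reports HSF-1 transcriptional activity via heat shock element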
TROY NFkB inh = inhibitors of TROY-driven NF-kB signaling, primary screen, Q293 LMP1-TROYcd cells, NF-kB luciferase, uHTS | Q293 LMP1-TROYcd NF-kB luciferase reporter, 4 h | inhibition, % at 10 µM | 360,000 compounds, 0.98% hits | AID 1347056, 2019;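 active = compounds whose plate-normalised and pattern-corrected inhibition of the luciferase reporter signal at the single screening dose is 50% or more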
EBV LMP1 NFkB = EBV LMP1-driven NF-kappaB luciferase reporter inhibitors, primary screen, cell-based, luminescence, single point. AID 504558, 2011. LMP1-induced NF-kappaB luciferase reporter cells. 350,000 compounds, 0.69% hits. inhibition, % at 12.5 µM; in the data active = inhibition above about 41%
TWEAK-Fn14 inh = inhibitors of TWEAK-Fn14 signaling, primary screen, luciferase reporter cells, uHTS. TWEAK-stimulated Fn14 reporter cells, luciferase luminescence, 8 h. inhibition, % at 10 µM. 360,000 compounds, 2% hits. AID 1159606, 2016; in the data active = inhibition above about 50%
LGR2 antag = inhibitors of bursicon-induced LGR2 CRE-luciferase signal, primary screen, cell-based, HEK293, CRE-luciferase reporter, bursicon stimulation | inhibition, % at 9.99 µM | AID 720647, 2013 | 380,000 compounds, 0.35% hits | Drosophila bursicon receptor LGR2 (rickets) | bursicon-stimulated, 4 h;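 active = drop in luminescence signal, shown as inhibition above about 50% in the replicate tests, limit read from the data, passing the limit was not always enough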;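 note: agonist challenge used bursicon conditioned medium at about half maximal strength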
HSF1 activator = HSF-1 activators, primary screen, NIH3T3-HGL cells, MG132 stress, luminescence, single point; NIH3T3-HGL HSF-1 luciferase reporter, 8 h; 100% = twice DMSO control signal; activation, % at 9 µM; 300,000 compounds, 1.7% hits;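 active = mean replicate activation of at least 50% with a set share of replicates each reaching 50%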
A number is an active result; . = inactive; / = not tested or not shown. In the library only some 3.6% were active in any assay of this set; here they are far more common.

SMILES	HSF1 inhib	TROY NFkB inh	EBV LMP1 NFkB	TWEAK-Fn14 inh	LGR2 antag	HSF1 activator
Cc1ccc2nc(NCCc3ccc(Cl)cc3)c3nncn3c2c1	.	.	.	.	.	.
COc1cccc(S(=O)(=O)Nc2ccc3c(c2)[C@H]2C[C@H](CC(=O)N(C)C)O[C@H](CO)[C@H]2O3)c1	/	/	/	/	.	/
O=C(NCc1cccnc1)c1c[nH]c2cc3c(cc2c1=O)OCCO3	.	.	.	70	/	.
CCCn1c(NCc2cccc(OC)c2O)nc2ccccc21	.	.	.	.	/	62
Cc1ccc(NC(=O)CN(C)S(=O)(=O)c2ccc3c(c2)n(C)c(=O)c(=O)n3C)cc1	.	.	.	.	.	.
COc1cc(NC(=O)CSc2ncnc3c2cnn3Cc2ccccc2)cc(OC)c1	.	.	.	62	/	.
C[C@@H](NC(=O)C[C@@H]1CC[C@@H](NC(=O)Cc2ccccn2)[C@@H](CO)O1)c1ccccc1	/	/	/	/	.	/
COc1ccc(-c2nc(C#N)c(N3CCCCCC3)o2)cc1	.	.	.	.	/	.
Cc1cccc(CS(=O)(=O)c2nnc([C@H](Cc3ccccc3)NC(=O)OC(C)(C)C)o2)c1	-67.5	.	.	.	/	.
COc1ccc(C=C2C(=O)c3ccccc3C2=O)cc1O	.	.	.	.	.	.
Cc1ccc(/C=C/C(=O)c2ccccc2O)cc1	.	.	.	.	.	.
COc1ccc(O)c(C(=O)c2cnn(-c3ccccc3)c2)c1	.	.	.	.	.	.
C[C@H]1CN([C@@H](C)CO)C(=O)c2cccc(NS(=O)(=O)c3cccs3)c2O[C@@H]1CN(C)C(=O)NC1CCCCC1	/	/	/	/	.	/
CC12CCC3c4ccc(OCC(=O)O)cc4CCC3C1CCC2=O (configuration not stated)	/	.	.	.	.	/
Cc1ccc(N=c2c([N+](=O)[O-])nn(-c3ccc4c(c3)OCCO4)n2O)cc1F	-79	91	49	100	.	.
OC(c1ccccc1)(c1ccccc1)C1CCN(CCCOc2ccc(F)cc2)CC1	/	.	/	.	.	/
CCCC(C(=O)NC(C)(C)C)N(CC1CCCO1)C(=O)CNS(=O)(=O)c1ccc(F)cc1 (configuration not stated)	.	.	.	85	.	.
Cc1ccc(N/C=C/C(=O)c2cccs2)cc1C	.	.	.	.	63	.
O=C(NC(=S)NC1C2CC3CC(C2)CC1C3)c1ccccc1 (configuration not stated)	-58	.	.	.	.	.
Cc1nn(-c2cccc(C(F)(F)F)c2)c(Cl)c1/C=N/Nc1cccc(C(=O)O)c1	-73	.	.	.	.	.
O=C(COC(=O)C1CC(=O)N(c2ccc3c(c2)OCCO3)C1)NC1CCCc2ccccc21 (configuration not stated)	.	.	.	56	/	.
CC(C)C#Cc1ccc2c(c1)O[C@H](CN(C)Cc1cccnc1)[C@@H](C)CN([C@@H](C)CO)S2(=O)=O	/	/	/	/	.	/
COc1cc(/C=N/Nc2nc3ccccc3[nH]c2=O)ccc1O	.	.	.	.	.	.
CC(C)(C)OC(=O)NCc1ccc(NC(=O)c2nc[nH]c2C(=O)Nc2cc(Br)ccc2F)cc1	/	.	/	.	.	/
CN(C(=O)c1cccc(NC(=O)Cc2ccc(NC(=O)C3CCCN(C(=O)CCc4ccccc4)C3)cc2)c1)C1CCCC1 (configuration not stated)	/	.	.	53.4	.	/
COc1ccc(CCNCc2cc(C)n(-c3ccc(OC)cc3)c2C)cc1	.	.	.	.	.	67
OC(c1ccccc1)(c1ccccc1)C1CCN(CCCOc2cccc(C(F)(F)F)c2)CC1	/	/	/	/	106.2	/
c1ccc2[nH]c(CSc3nnc(-c4ccncc4)o3)nc2c1	.	/	.	58	/	.
O=C(Nc1cccc(Cl)c1)N[C@@H]1CC[C@H](CCNC(=O)C2CCCC2)O[C@@H]1CO	/	/	/	/	.	/
OCc1cc(Br)ccc1OCc1nc2ccccc2s1	.	.	.	.	.	71.2
